Inconclusive results are not listed. Activity calls are given as the source filed them. The calls were made as follows: active = hit-call score of the fitted dose curve at least 0.9, where 1 is the maximum; inconclusive = response in the unintended direction; inactive = score below 0.9.
Tests used:
[1] = biological target: rat Opioid Receptor, Non-selective Sodium (Na+) Binding, Oprm1 (gene 25601) (UniProt P33535); test: NVS_GPCR_rOpiate_NonSelectiveNa: NovaScreen (NVS) G Protein-Coupled Receptor Assay for rat Opioid Receptor, Non-selective Sodium (Na+) Binding (AID 2283311)
Summary of the method: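 Rat forebrain membranes, radioligand displacement with filter scintillation counting, 1.5 h incubation. Screened in duplicate at 25 µM; hits then run in concentration-response up to 50 µM; loss of binding fitted versus DMSO.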

[2] = biological target: rat Gamma-Aminobutyric Acid Type B Receptor (GABBR), Gabbr1 (gene 81657) (UniProt Q9Z0U4); test: NVS_GPCR_rGABBR: NovaScreen (NVS) G Protein-Coupled Receptor Assay for rat Gamma-Aminobutyric Acid Type B Receptor (GABBR) (AID 2283301)
Summary of the method: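 Radioligand displacement on rat cortical membranes, 1 h, filter-based scintillation counting. Primary screen at 25 uM in duplicate; compounds passing threshold re-tested in concentration-response up to 50 uM; loss of binding fitted against DMSO.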

[3] = biological target: rat Somatostatin Receptor (SST), Sstr1 (gene 25033) (UniProt P28646); test: NVS_GPCR_rSST: NovaScreen (NVS) G Protein-Coupled Receptor Assay for rat Somatostatin Receptor (SST) (AID 2283314)
Summary of the method: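 Rat forebrain membranes; radioligand displacement read by filter-based scintillation counting 1 h after dosing. Primary screen in duplicate at 25 uM. Actives (e.g., 30% inhibition) were rerun as concentration-response to 50 uM max and fitted against DMSO.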

[4] = biological target: rat Neurokinin-1 Receptor (NK1), Tacr1 (gene 24807) (UniProt P14600); test: NVS_GPCR_rNK1: NovaScreen (NVS) G Protein-Coupled Receptor Assay for rat Neurokinin-1 Receptor (NK1) (AID 2283309)
Summary of the method: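 Rat submaxillary gland membranes; radioligand displacement read by filter-based scintillation counting after 1 h. Primary screen in duplicate at 25 uM; actives retested in concentration series; loss of binding fitted versus DMSO.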

[5] = biological target: Metabotropic glutamate receptor 1 (Rattus norvegicus) (UniProt P23385); test: NVS_GPCR_rmMGluR1: NovaScreen (NVS) G Protein-Coupled Receptor Assay for rat Glutamate Metabotropic Receptor 1 (MGluR1) (AID 2283305)
Summary of the method: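 Rat cerebellum membrane preparation, radioligand displacement binding read by filter-based scintillation counting 1 hour after dosing. Initial duplicate single-point screen at 25 uM, then concentration-response up to 50 uM; loss of signal versus DMSO baseline scored.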

[6] = biological target: rat Neonicotinoid receptor (NNR), Chrna7 (gene 25302) (UniProt Q05941); test: NVS_LGIC_rNNR_BungSens: NovaScreen (NVS) Ligand-Gated Ion Channel Assay for rat Neonicotinoid receptor (NNR) (AID 2283315)
Summary of the method: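 Radioligand displacement binding on rat cortical membranes, 2.5 h incubation, filtration and scintillation counting. Loss of specific binding fitted relative to DMSO.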

[7] = NVS_IC_rCaDHPRCh_L: NovaScreen (NVS) Ion Channel Assay for rat Calcium Channel, Type L, Dihydropyridine Site (CaDHPRCh_L) (AID 2283320)
Summary of the method: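 Radioligand binding to dihydropyridine site on rat cortical membranes, filter-based scintillation counting, 1 h after dosing. Screened in duplicate at 25 uM; actives rerun in concentration-response up to 50 uM. Loss of signal versus DMSO baseline.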

Adra2b (gene 24174) = Adra2b (gene 24174) (UniProt P19328); test: NVS_GPCR_rmAdra2B: NovaScreen (NVS) G Protein-Coupled Receptor Assay for hybird cells Adrenergic, Alpha 2B Receptor (Adra2B) (AID 2283306)
Summary of the method: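 Radioligand filter-binding assay on membrane proteins from neuroglioma/blastoma hybrid cells (rodent), 1 h after dosing; scintillation counting, loss of signal vs DMSO. Primary screen in duplicate at 25 uM, actives then run in concentration series.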

[8] = biological target: human Opioid Receptor Mu (Opiate Mu), OPRM1 (gene 4988) (UniProt P35372); test: NVS_GPCR_hOpiate_mu: NovaScreen (NVS) G Protein-Coupled Receptor Assay for human Opioid Receptor Mu (Opiate Mu) (AID 2283290);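 also: hits lower bound tracer signal versus DMSO meaning displacement of the ligand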
Summary of the method: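 Cell-free radioligand binding to membranes from CHO cells expressing the receptor; bound tracer measured by filter-based scintillation counting 2.5 hours after dosing. Loss of signal versus DMSO baseline reflects displacement; primary screen at 25 uM in duplicate, actives followed up in concentration series.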

[9] = biological target: guinea pig Serotonin, 5-Hydroxytryptamine Receptor 4 (5HT4), HTR4 (gene 100135548) (UniProt O70528); test: NVS_GPCR_g5HT4: NovaScreen (NVS) G Protein-Coupled Receptor Assay for guinea pig Serotonin, 5-Hydroxytryptamine Receptor 4 (5HT4) (AID 2283294)
Summary of the method: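 Guinea pig striatal membranes; radioligand competitive displacement, filtration and scintillation counting after 1 h. Primary screen in duplicate at 25 uM; actives then tested in concentration series; loss of binding signal fitted relative to DMSO.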

[10] = biological target: rat Adrenergic, Alpha 1A Receptor (Adra1A), Adra1a (gene 29412) (UniProt P43140); test: NVS_GPCR_rAdra1A: NovaScreen (NVS) G Protein-Coupled Receptor Assay for rat Adrenergic, Alpha 1A Receptor (Adra1A) (AID 2283296)
Summary of the method: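 Rat cortical membranes pretreated with chlorethyl clonidine; competitive radioligand displacement, 1 h. Filter-based scintillation counting. Primary screen in duplicate at 25 uM, actives followed in concentration series.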

[11] = biological target: rat Opioid Receptor, Non-selective Binding, Oprm1 (gene 25601) (UniProt P33535); test: NVS_GPCR_rOpiate_NonSelective: NovaScreen (NVS) G Protein-Coupled Receptor Assay for rat Opioid Receptor, Non-selective Binding (AID 2283318)
Summary of the method: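 Rat forebrain membranes, cell-free radioligand binding with filter-based scintillation counting, read 1.5 h after dosing. Primary screen in duplicate at 25 uM; actives retested in concentration series. Loss of signal versus DMSO baseline scored.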

[12] = biological target: guinea pig Bradykinin Receptor B2 (BK2), BDKRB2 (gene 100135486) (UniProt O70526); test: NVS_GPCR_gBK2: NovaScreen (NVS) G Protein-Coupled Receptor Assay for guinea pig Bradykinin Receptor B2 (BK2) (AID 2283292)
Summary of the method: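 Radioligand displacement on guinea pig ileum membranes for 1 h, read by filter-based scintillation counting; loss of signal relative to DMSO. Compounds were screened in duplicate at 25 uM, and those passing the threshold were retested in concentration-response up to 50 uM.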

[13] = biological target: rat Vasopressin 1 Receptor (V1), Avpr1a (gene 25107) (UniProt P30560); test: NVS_GPCR_rV1: NovaScreen (NVS) G Protein-Coupled Receptor Assay for rat Vasopressin 1 Receptor (V1) (AID 2283316)
Summary of the method: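 Radioligand binding on rat liver membranes, 1.5 h incubation, filter-based scintillation counting. Single 25 uM screen in duplicate; chemicals meeting threshold (e.g. 30% inhibition) run in concentration-response up to 50 uM.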

[14] = biological target: rat Histamine Receptor (H3), Hrh3 (gene 85268) (UniProt Q9QYN8); test: NVS_GPCR_rH3: NovaScreen (NVS) G Protein-Coupled Receptor Assay for rat Histamine Receptor (H3) (AID 2283303)
Summary of the method: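 Rat forebrain membranes incubated 1 h with compound; radioligand displacement measured by filter-based scintillation counting. Single-concentration duplicates at 25 µM, then concentration-response up to 50 µM, relative to DMSO.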

[15] = biological target: rat Adrenergic Receptor, Alpha 2 (Adra2), Non-selective Binding, Adra2a (gene 25083) (UniProt P22909); test: NVS_GPCR_rAdra2_NonSelective: NovaScreen (NVS) G Protein-Coupled Receptor Assay for rat Adrenergic Receptor, Alpha 2 (Adra2), Non-selective Binding (AID 2283299)
Summary of the method: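 Rat cortical membranes, radioligand competitive displacement read by filter-based scintillation counting 1.25 hours after dosing. Primary screen in duplicate at 25 uM; actives followed up in concentration series.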

[16] = biological target: rat Neurokinin-3 Receptor (NK3), Tacr3 (gene 24808) (UniProt P16177); test: NVS_GPCR_rNK3: NovaScreen (NVS) G Protein-Coupled Receptor Assay for rat Neurokinin-3 Receptor (NK3) (AID 2283310)
Summary of the method: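 Rat cortical membranes; radioligand binding with filtration and scintillation counting, 2 h after dosing. Primary screen in duplicate at 25 uM, then concentration-response up to 50 uM; loss of binding signal relative to DMSO.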

[17] = biological target: rat Adrenergic Receptor, Beta (Adrb), Non-selective Binding, Adrb1 (gene 24925) (UniProt P18090); test: NVS_GPCR_rAdrb_NonSelective: NovaScreen (NVS) G Protein-Coupled Receptor Assay for rat Adrenergic Receptor, Beta (Adrb), Non-selective Binding (AID 2283298)
Summary of the method: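 Non-selective beta-adrenergic radioligand binding in rat cortical membranes, 1 h incubation, filter-based scintillation read-out. Primary screen 25 uM in duplicate; hits retested in concentration-response up to 50 uM, DMSO baseline.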

NCBI gene 24521 = test: NVS_IC_rKATPCh: NovaScreen (NVS) Ion Channel Assay for rat Potassium Channel, ATP-Sensitive (KATPCh) (AID 2283319)
Summary of the method: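 Rat cortical membranes; radioligand binding at ATP-sensitive K channel site, filter-based scintillation counting 2 h after dosing. Single-point duplicate screen at 25 uM, hits rerun in concentration-response up to 50 uM; loss of signal versus DMSO.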

rat Opioid Receptor, Non-selective Sodium (Na+) Binding, Oprm1 (gene 25601), sequence (P33535 whole entry, looked up): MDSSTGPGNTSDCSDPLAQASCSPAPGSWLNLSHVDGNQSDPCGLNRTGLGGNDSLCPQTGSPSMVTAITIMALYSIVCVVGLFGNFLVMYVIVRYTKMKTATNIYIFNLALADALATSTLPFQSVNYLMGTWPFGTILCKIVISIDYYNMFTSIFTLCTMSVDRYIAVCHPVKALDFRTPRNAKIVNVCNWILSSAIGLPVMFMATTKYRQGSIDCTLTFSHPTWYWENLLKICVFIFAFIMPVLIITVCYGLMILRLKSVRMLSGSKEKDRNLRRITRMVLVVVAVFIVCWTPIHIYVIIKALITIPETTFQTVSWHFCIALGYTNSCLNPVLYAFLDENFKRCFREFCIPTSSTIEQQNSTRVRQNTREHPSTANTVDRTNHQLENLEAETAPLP
human Opioid Receptor Mu (Opiate Mu), OPRM1 (gene 4988), sequence (P35372 whole entry, looked up): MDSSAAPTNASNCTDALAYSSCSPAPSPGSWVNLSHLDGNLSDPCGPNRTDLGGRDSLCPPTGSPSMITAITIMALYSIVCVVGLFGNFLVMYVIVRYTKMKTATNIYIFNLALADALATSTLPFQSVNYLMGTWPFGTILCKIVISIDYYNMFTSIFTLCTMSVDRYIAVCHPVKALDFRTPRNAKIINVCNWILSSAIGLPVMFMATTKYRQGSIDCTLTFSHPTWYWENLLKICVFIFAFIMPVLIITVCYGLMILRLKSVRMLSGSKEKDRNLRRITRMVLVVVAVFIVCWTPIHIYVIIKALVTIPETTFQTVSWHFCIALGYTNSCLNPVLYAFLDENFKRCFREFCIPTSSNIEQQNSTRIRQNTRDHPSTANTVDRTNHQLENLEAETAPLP
guinea pig Serotonin, 5-Hydroxytryptamine Receptor 4 (5HT4), HTR4 (gene 100135548), sequence (O70528 whole entry, looked up): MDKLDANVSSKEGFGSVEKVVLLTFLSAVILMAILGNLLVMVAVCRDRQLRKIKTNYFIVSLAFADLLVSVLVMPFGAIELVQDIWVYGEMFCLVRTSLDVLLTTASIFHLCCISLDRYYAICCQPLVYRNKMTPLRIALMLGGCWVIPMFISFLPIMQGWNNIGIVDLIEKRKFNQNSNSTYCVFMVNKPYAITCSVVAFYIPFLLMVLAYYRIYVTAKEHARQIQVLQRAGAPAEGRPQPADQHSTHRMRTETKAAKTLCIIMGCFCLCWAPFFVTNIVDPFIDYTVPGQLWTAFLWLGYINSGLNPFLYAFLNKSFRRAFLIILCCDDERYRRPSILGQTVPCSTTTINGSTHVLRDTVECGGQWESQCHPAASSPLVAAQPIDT
rat Neurokinin-1 Receptor (NK1), Tacr1 (gene 24807), sequence (P14600 whole entry, looked up): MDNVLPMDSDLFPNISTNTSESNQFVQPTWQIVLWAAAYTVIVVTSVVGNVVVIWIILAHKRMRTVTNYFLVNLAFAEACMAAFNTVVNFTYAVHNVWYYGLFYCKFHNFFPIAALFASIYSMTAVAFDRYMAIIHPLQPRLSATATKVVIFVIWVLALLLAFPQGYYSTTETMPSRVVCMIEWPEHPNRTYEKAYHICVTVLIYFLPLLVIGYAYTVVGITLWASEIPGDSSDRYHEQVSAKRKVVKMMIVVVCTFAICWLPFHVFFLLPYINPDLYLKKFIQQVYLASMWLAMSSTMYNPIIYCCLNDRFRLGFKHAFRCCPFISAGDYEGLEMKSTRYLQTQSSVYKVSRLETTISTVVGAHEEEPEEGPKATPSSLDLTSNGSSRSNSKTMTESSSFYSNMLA
rat Neonicotinoid receptor (NNR), Chrna7 (gene 25302), sequence (Q05941 whole entry, looked up): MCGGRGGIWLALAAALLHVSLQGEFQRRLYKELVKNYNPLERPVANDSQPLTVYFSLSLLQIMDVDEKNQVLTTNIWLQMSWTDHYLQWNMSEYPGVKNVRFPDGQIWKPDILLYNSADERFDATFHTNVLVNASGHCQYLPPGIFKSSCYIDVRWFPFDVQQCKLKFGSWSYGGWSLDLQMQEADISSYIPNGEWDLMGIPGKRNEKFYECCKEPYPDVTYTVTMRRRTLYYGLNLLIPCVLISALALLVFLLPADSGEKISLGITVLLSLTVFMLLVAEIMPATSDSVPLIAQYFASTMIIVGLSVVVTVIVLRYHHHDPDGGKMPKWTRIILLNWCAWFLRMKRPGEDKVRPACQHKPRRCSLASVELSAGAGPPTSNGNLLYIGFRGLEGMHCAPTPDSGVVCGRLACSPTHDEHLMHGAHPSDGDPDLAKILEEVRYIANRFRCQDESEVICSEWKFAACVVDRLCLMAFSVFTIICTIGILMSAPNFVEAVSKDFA
Adra2b (gene 24174), sequence (P19328 whole entry, looked up): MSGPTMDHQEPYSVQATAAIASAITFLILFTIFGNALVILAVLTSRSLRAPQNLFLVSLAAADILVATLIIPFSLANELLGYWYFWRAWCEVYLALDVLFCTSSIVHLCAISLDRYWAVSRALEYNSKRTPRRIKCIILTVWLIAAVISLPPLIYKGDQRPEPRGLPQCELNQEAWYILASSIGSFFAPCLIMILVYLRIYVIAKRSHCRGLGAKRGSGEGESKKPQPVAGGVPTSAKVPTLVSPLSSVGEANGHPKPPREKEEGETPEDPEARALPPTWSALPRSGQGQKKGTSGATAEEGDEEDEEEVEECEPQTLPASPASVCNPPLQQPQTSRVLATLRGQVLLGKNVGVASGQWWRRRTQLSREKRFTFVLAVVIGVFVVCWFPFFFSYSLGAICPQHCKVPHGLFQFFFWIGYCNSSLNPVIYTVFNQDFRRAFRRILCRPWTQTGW
guinea pig Bradykinin Receptor B2 (BK2), BDKRB2 (gene 100135486), sequence (O70526 whole entry, looked up): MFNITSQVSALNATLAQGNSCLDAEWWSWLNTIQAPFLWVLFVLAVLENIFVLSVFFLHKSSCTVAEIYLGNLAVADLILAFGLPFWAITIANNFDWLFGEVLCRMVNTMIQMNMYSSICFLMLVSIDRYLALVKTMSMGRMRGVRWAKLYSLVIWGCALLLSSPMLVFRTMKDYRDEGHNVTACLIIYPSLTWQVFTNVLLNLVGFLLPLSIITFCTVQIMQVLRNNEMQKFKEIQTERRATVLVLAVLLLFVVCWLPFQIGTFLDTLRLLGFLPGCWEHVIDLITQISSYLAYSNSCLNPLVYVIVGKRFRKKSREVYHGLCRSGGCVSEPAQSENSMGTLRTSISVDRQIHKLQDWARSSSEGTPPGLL
Metabotropic glutamate receptor 1 (Rattus norvegicus), sequence (P23385 whole entry, looked up): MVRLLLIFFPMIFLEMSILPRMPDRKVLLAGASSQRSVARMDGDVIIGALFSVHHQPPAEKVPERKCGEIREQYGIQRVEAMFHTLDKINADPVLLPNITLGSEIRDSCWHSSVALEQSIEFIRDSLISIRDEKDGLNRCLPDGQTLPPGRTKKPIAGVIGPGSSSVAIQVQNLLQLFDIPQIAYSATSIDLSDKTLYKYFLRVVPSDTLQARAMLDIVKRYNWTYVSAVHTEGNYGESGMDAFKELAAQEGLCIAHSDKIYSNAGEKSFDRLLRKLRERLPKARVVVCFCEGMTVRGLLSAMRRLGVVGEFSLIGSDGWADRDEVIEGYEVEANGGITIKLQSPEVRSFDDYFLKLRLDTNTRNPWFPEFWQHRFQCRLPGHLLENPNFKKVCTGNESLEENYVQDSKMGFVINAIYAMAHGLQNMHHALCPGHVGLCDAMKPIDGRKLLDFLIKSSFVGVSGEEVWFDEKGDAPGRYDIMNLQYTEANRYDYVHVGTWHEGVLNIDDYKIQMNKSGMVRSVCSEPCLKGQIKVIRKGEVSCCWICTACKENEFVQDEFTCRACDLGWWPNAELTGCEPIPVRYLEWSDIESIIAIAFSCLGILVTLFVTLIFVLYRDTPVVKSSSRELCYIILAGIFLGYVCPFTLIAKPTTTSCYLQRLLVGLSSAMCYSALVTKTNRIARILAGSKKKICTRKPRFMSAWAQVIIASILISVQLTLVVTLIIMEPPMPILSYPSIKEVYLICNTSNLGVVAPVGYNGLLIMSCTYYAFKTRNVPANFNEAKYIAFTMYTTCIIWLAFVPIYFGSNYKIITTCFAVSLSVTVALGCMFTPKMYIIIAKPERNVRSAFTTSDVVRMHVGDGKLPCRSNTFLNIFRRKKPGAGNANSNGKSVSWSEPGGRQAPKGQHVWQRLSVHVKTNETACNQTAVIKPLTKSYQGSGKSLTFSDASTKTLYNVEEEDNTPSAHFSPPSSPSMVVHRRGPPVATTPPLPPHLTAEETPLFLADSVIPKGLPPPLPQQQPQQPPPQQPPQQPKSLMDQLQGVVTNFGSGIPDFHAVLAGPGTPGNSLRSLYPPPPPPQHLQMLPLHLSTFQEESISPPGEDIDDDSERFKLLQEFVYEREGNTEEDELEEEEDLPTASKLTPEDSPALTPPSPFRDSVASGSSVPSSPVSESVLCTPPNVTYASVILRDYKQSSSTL
rat Opioid Receptor, Non-selective Binding, Oprm1 (gene 25601), sequence (P33535 whole entry, looked up): as the sequence (P33535 whole entry, looked up) above
rat Adrenergic Receptor, Beta (Adrb), Non-selective Binding, Adrb1 (gene 24925), sequence (P18090 whole entry, looked up): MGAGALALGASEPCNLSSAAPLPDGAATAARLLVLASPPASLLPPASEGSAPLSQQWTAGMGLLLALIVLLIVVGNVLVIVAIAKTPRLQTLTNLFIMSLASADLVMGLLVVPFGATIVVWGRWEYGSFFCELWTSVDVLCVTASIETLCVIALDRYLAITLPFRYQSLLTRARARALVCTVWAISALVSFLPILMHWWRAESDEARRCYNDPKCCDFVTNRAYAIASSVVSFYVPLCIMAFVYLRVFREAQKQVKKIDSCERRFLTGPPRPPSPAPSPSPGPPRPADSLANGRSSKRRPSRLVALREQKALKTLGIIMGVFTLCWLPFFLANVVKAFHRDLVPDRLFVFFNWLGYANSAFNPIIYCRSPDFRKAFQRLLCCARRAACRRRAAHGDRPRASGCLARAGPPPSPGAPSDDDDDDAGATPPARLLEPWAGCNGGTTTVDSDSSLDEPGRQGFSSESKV

SMILES: CSC(=O)c1cccc2nnsc12
- outcome [1]: inactive

SMILES: COC(=O)c1ccccc1S(=O)(=O)NC(=O)Nc1nc(OC(F)F)cc(OC(F)F)n1
- outcome [2]: inactive
- AC50 [3]: 36.3 µM (active)

SMILES: C[C@]12CC[C@@H]3c4ccc(O)cc4C[C@@H](CCCCCCCCCS(=O)CCCC(F)(F)C(F)(F)F)[C@H]3[C@@H]1CC[C@@H]2O (some centres not stated)
- outcome [4]: inactive

SMILES: O=C(c1ccc(O)cc1O)c1ccc(O)cc1O
- outcome [5]: inactive
- outcome [6]: inactive
- outcome [7]: inactive

SMILES: C[C@]12C[C@H](O)[C@H]3[C@@H](CCC4=CC(=O)CC[C@@]43C)[C@@H]1CC[C@@H]2C(=O)CO
- outcome (Adra2b (gene 24174)): inactive
- outcome [6]: inactive

SMILES: CC(C)CCCCCCc1ccc(O)cc1
- AC50 [8]: 15.8 µM (active)

SMILES: C=CCOC(Cn1ccnc1)c1ccc(Cl)cc1Cl (configuration not stated)
- AC50 [8]: 11.2 µM (active)
- AC50 [9]: 5.39 µM (active)
- AC50 [10]: 17.3 µM (active)
- AC50 (Adra2b (gene 24174)): 6.96 µM (active)
- AC50 [4]: 37.8 µM (active)
- outcome [1]: inactive
- AC50 [11]: 9.36 µM (active)

SMILES: CCCOC(=O)c1ccc(C(=O)OCCC)nc1
- outcome [12]: inactive

SMILES: CC(=O)S[C@@H]1CC2=CC(=O)CC[C@]2(C)[C@H]2CC[C@@]3(C)[C@@H](CC[C@@]34CCC(=O)O4)[C@H]12
- AC50 [1]: 17.8 µM (active)
- AC50 [6]: 17.1 µM (active)

SMILES: CCOC(=O)c1ccc(O)cc1
- outcome [1]: inactive

SMILES: N#CSCSc1nc2ccccc2s1
- AC50 [13]: 2.34 µM (active)

SMILES: CCCOC(=O)NCCCN(C)C
- AC50 [14]: 18.1 µM (active)

SMILES: CCOC(=O)C(C)Oc1ccc(Oc2nc3ccc(Cl)cc3o2)cc1 (configuration not stated)
- outcome [7]: inactive

SMILES: CCC(C)OC(=O)N1CCCCC1CCO (configuration not stated)
- outcome [8]: inactive

SMILES: Oc1ccc(C(c2ccc(O)cc2)C(Cl)(Cl)Cl)cc1
- AC50 [8]: 3.58 µM (active)
- AC50 [9]: 2.7 µM (active)
- AC50 [4]: 39.4 µM (active)
- AC50 [7]: 6.47 µM (active)

SMILES: S=C([S-])NCCNC(=S)[S-].[Mn+2]
- AC50 [8]: 3.16 µM (active)
- AC50 [12]: 30.5 µM (active)
- AC50 [9]: 25 µM (active)
- outcome [15]: inactive
- outcome [16]: inactive

SMILES: CCCCOCCOCCOCc1cc2c(cc1CCC)OCO2
- outcome [5]: inactive

SMILES: CCOC(=O)[C@H](C)Oc1ccc(Oc2nc3ccc(Cl)cc3o2)cc1
- outcome [17]: inactive

SMILES: COC(=O)c1ccccc1C(=O)O
- AC50 (NCBI gene 24521): 25 µM (active)

Source: PubChem BioAssay (EPA / NIEHS)
